# Data as given in the supplement of paper PMC8728848.
# Shown is part of a subset that was picked to be rich in the strongest signals.
# How the values were obtained:
# Assay in all cases: glycan array binding signal (z-score within array); higher = stronger binding
# Conditions in all cases: glycan notation: IUPAC condensed, linker removed
# GlcA(b1-6)Gal = molecular target: GlcA(b1-6)Gal
# Summary of the method: (§1)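 Arrays were curated from the Consortium for Functional Glycomics database, 3228 in total, and kept only where the protein sequence was available. Binding is expressed as a within-array Z-score. This score was averaged across arrays of the same protein sequence at different concentrations or buffers and across linkers, and negative values can be read as non-binding.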
# [1] = molecular target: GlcNAc(a1-4)Gal(b1-4)GalNAc
# Summary of the method: as §1
# [2] = molecular target: GlcNAc(a1-4)Gal(b1-4)GlcNAc
# Summary of the method: as §1
# [3] = molecular target: GlcNAc(b1-3)Gal(b1-4)GlcNAc(b1-2)[GlcNAc(b1-3)Gal(b1-4)GlcNAc(b1-6)]Man(a1-6)[GlcNAc(b1-3)Gal(b1-4)GlcNAc(b1-2)Man(a1-3)]Man(b1-4)GlcNAc(b1-4)GlcNAc
# Summary of the method: as §1
# [4] = molecular target: GlcNAc(b1-3)Gal(b1-4)GlcNAc(b1-3)Gal(b1-4)GlcNAc(b1-3)Gal(b1-4)GlcNAc(b1-2)[GlcNAc(b1-3)Gal(b1-4)GlcNAc(b1-3)Gal(b1-4)GlcNAc(b1-3)Gal(b1-4)GlcNAc(b1-6)]Man(a1-6)[GlcNAc(b1-3)Gal(b1-4)GlcNAc(b1-3)Gal(b1-4)GlcNAc(b1-3)Gal(b1-4)GlcNAc(b1-2)Man(a1-3)]Man(b1-4)GlcNAc(b1-4)[Fuc(a1-6)]GlcNAc
# Summary of the method: as §1
# [5] = molecular target: GlcNAc(b1-3)Gal(b1-4)GlcNAc(b1-3)Gal(b1-4)GlcNAc(b1-3)Gal(b1-4)GlcNAc(b1-3)Gal(b1-4)GlcNAc(b1-2)Man(a1-3)[GlcNAc(b1-3)Gal(b1-4)GlcNAc(b1-3)Gal(b1-4)GlcNAc(b1-3)Gal(b1-4)GlcNAc(b1-3)Gal(b1-4)GlcNAc(b1-2)Man(a1-6)]Man(b1-4)GlcNAc(b1-4)GlcNAc
# Summary of the method: as §1
# [6] = molecular target: GlcNAc(b1-3)Gal(b1-4)GlcNAc(b1-6)[Gal(b1-3)]GalNAc
# Summary of the method: as §1
# [7] = molecular target: GlcNAc(b1-3)Gal(b1-4)GlcNAc(b1-6)[GlcNAc(b1-3)Gal(b1-3)]GalNAc
# Summary of the method: as §1
# [8] = molecular target: GlcNAc(b1-3)[GlcNAc(b1-6)]Gal(b1-4)GlcNAc
# Summary of the method: as §1
# Kdn(a2-3)Gal(b1-3)GlcNAc = molecular target: Kdn(a2-3)Gal(b1-3)GlcNAc
# Summary of the method: as §1
# [9] = molecular target: Man(a1-2)Man(a1-2)Man(a1-3)Man
# Summary of the method: as §1
# Man(a1-2)Man(a1-3)Man = molecular target: Man(a1-2)Man(a1-3)Man
# Summary of the method: as §1
# [10] = molecular target: Man(a1-3)[Man(a1-6)]Man(b1-4)GlcNAc(b1-4)GlcNAc
# Summary of the method: as §1
# Man(a1-6)Man = molecular target: Man(a1-6)Man
# Summary of the method: as §1
# [11] = molecular target: Neu5Ac(a2-3)Gal(b1-4)GlcNAc(b1-2)Man(a1-3)[Neu5Ac(a2-6)Gal(b1-4)GlcNAc(b1-2)Man(a1-6)]Man(b1-4)GlcNAc(b1-4)GlcNAc
# Summary of the method: as §1
# [12] = molecular target: Neu5Ac(a2-3)Gal(b1-4)GlcNAc(b1-2)[Neu5Ac(a2-3)Gal(b1-4)GlcNAc(b1-6)]Man(a1-6)[Neu5Ac(a2-3)Gal(b1-4)GlcNAc(b1-2)Man(a1-3)][GlcNAc(b1-4)]Man(b1-4)GlcNAc(b1-4)GlcNAc
# Summary of the method: as §1
# [13] = molecular target: Neu5Ac(a2-3)Gal(b1-4)GlcNAc(b1-3)Gal(b1-4)GlcNAc(b1-3)Gal(b1-4)GlcNAc(b1-2)Man(a1-3)[Neu5Ac(a2-3)Gal(b1-4)GlcNAc(b1-3)Gal(b1-4)GlcNAc(b1-3)Gal(b1-4)GlcNAc(b1-2)Man(a1-6)]GalNAc
# Summary of the method: as §1
# [14] = molecular target: Neu5Ac(a2-3)Gal(b1-4)GlcNAc(b1-3)Gal(b1-4)GlcNAc(b1-6)[Gal(b1-3)]GalNAc
# Summary of the method: as §1
# [15] = molecular target: Neu5Ac(a2-3)Gal(b1-4)[Fuc(a1-3)]GlcNAc(b1-3)Gal
# Summary of the method: as §1
# [16] = molecular target: Neu5Ac(a2-3)Gal(b1-4)[Fuc(a1-3)]GlcNAc(b1-3)GalNAc
# Summary of the method: as §1
# [17] = molecular target: Neu5Ac(a2-6)Gal(b1-3)GlcNAc(b1-3)[Gal(b1-4)GlcNAc(b1-6)]Gal(b1-4)Glc
# Summary of the method: as §1
# Neu5Ac(a2-6)Gal(b1-4)Glc = molecular target: Neu5Ac(a2-6)Gal(b1-4)Glc
# Summary of the method: as §1
# [18] = molecular target: Neu5Ac(a2-6)Gal(b1-4)GlcNAc(b1-2)Man(a1-3)[Neu5Ac(a2-6)Gal(b1-4)GlcNAc(b1-2)Man(a1-6)]Man(b1-4)GlcNAc(b1-4)GlcNAc
# Summary of the method: as §1
# [19] = molecular target: Neu5Ac(a2-6)Gal(b1-4)GlcNAc(b1-3)Gal(b1-4)GlcNAc(b1-3)Gal(b1-4)GlcNAc(b1-2)Man(a1-3)[Neu5Ac(a2-6)Gal(b1-4)GlcNAc(b1-3)Gal(b1-4)GlcNAc(b1-3)Gal(b1-4)GlcNAc(b1-2)Man(a1-6)]GalNAc
# Summary of the method: as §1
# Neu5Ac(a2-6)GalNAc = molecular target: Neu5Ac(a2-6)GalNAc
# Summary of the method: as §1
# [20] = molecular target: Neu5Ac(a2-6)GalNAc(b1-4)GlcNAc
# Summary of the method: as §1
# [21] = molecular target: Neu5Ac(a2-8)Neu5Gc(a2-3)Gal(b1-4)GlcNAc
# Summary of the method: as §1
# [22] = molecular target: Neu5Ac9Ac(a2-6)Gal(b1-4)GlcNAc
# Summary of the method: as §1
binder,measurement,setting,value
PX14343G-pdi-535-24-535 (Parabacteroides distasonis) (protein) LDTVPKDQLAPSTTWQTEADAKGFIVGCYKDLLDGNTLLYLDCGSDIGYNNFPWEGFRPWGDGSLSSSNPGQILYDYKSIRKANTFLENVDKVTFSSDAVKANYVAQAKAIRAYKYFLMNWWYGGVPIISSYSSADEAKVERNTEQEVRDYIAKDLDEALAGIAEAPEARGYIAKGAVLAIKMREALYYGDWQKAKDAAKAIIDLKQYELDPDYTNLFKVSGVDSKEIILADQNIETLDGLGTIGQMYNNVDQGWSSIVPTQNLVDMYEMSDGLTKEESKTYDAKHPFANRDPRMAMTILYPGRDWRGDVLNTLDEKLQDGTVNKNFPTYTDNASKSALTWAKYLDPMDQYGDVWSSGACPIVFRYAEVLLTYAEAANELSGPSDEIYGYLNQIRQRVGMGEVDKAKYGTKDKLRELIRRERTVELAGEGLRRADIVRWQEDGKMLAEKVMNGDLLRVTGTINYGESEPTKRAEITGTAVIETRQFSSRNRYLPIPQTSMDKNPNLKQNPGY,glycan array binding signal (z-score),GlcA(b1-6)Gal,-0.046
same,glycan array binding signal (z-score),[1],-1.02
same,glycan array binding signal (z-score),[2],2.04
same,glycan array binding signal (z-score),[3],2.37
same,glycan array binding signal (z-score),[4],0.865
same,glycan array binding signal (z-score),[5],0.208
same,glycan array binding signal (z-score),[6],-1.23
same,glycan array binding signal (z-score),[7],0.869
same,glycan array binding signal (z-score),[8],1
same,glycan array binding signal (z-score),Kdn(a2-3)Gal(b1-3)GlcNAc,0.143
same,glycan array binding signal (z-score),[9],0.086
same,glycan array binding signal (z-score),Man(a1-2)Man(a1-3)Man,-0.387
same,glycan array binding signal (z-score),[10],-0.762
same,glycan array binding signal (z-score),Man(a1-6)Man,2.08
same,glycan array binding signal (z-score),[11],-0.159
same,glycan array binding signal (z-score),[12],-0.038
same,glycan array binding signal (z-score),[13],2
same,glycan array binding signal (z-score),[14],1.55
same,glycan array binding signal (z-score),[15],-0.539
same,glycan array binding signal (z-score),[16],0.588
same,glycan array binding signal (z-score),[17],-0.502
same,glycan array binding signal (z-score),Neu5Ac(a2-6)Gal(b1-4)Glc,-0.218
same,glycan array binding signal (z-score),[18],-0.872
same,glycan array binding signal (z-score),[19],1.49
same,glycan array binding signal (z-score),Neu5Ac(a2-6)GalNAc,-0.874
same,glycan array binding signal (z-score),[20],-0.103
same,glycan array binding signal (z-score),[21],16.3
same,glycan array binding signal (z-score),[22],0.187
